Where “and” joins values, the source holds several entries; their conditions need not be identical. Equal values may be shown once. Records with an inconclusive call do not appear. Calls of active or inactive are those of the source. Unless noted, the call rests on the fitted dose curve; in most records, active means well fitted curve in the direction sought with a large enough effect in the repeat runs; inconclusive means weak or mixed curves; inactive means no such curve, though single readings can be large; an effect the other way counts as inactive or inconclusive.

This passage reports Potency and outcome results from PubChem BioAssay (Tox21).

Test [1] in a line: qHTS assay to identify small molecule agonists of the vitamin D receptor (VDR) signaling pathway - cell viability counter screen (AID 743224). Further: series mostly up to about 63 µM; nearly all actives have a fitted effect of over 50% in size. The gist of the method: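 VDR-bla cell line, quantitative HTS format; 16 h compound incubation (37C, 5% CO2); ATP-based CellTiter-Glo luminescence measured in the reporter assay wells.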
A short description of test [2]: qHTS assay to identify small molecule agonists of the NFkB signaling pathway (AID 1159509; active means well fitted curve in the direction sought with a large enough effect in the signal ratio in the repeat runs, not every such curve was filed as active; the % refers to the signal ratio; further: series mostly up to about 61 µM). The gist of the method: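 NFkB-bla ME-180 cells carry a beta-lactamase reporter under an NF-kB response element. They were plated overnight, then exposed to compounds for 5 h at 37 C. Read-out is LiveBLAzer FRET after 1.5 hr at room temperature (405 nm excitation; 460/530 nm emission).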
(In general: qHTS replaces the single test concentration by a dilution series.)

The nature of test [3]: qHTS assay to identify small molecule agonists of the NFkB signaling pathway - cell viability counter screen (AID 1159515; calls by dose curve; further: series mostly up to about 61 µM; nearly all actives have a fitted effect of over 55% in size). The gist of the method:
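Viability in NFkB-bla ME-180 cells was measured by CellTiter-Glo luminescence, 30 min room temperature, in wells already treated 5 hr with compounds and read for reporter FRET.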

Test [4] in a line: qHTS assay to identify small molecule agonists of the endoplasmic reticulum stress response signaling pathway (AID 1159516; active means well fitted activation curve with a large enough effect in the signal ratio in the repeat runs, not every such curve was filed as active; the % refers to the signal ratio). The gist of the method:
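ER stress element reporter (bla) in HeLa. 1,500 cells/well, overnight attachment; 5 hr compound; 2 hr RT substrate; dual-emission fluorescence.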

Test [5] is described as follows: qHTS assay to identify small molecule antagonists of the retinoid-related orphan receptor gamma (ROR-gamma) signaling pathway - cell viability counter screen (AID 1159520). Further: nearly all actives have a fitted effect of over 50% in size. The gist of the method:
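Cytotoxicity was read from cellular ATP (CellTiter-Glo luminescence) after 16 hr at 37 C with 1 uM doxycycline induction. The inducer was added 2 hr after compound transfer to Tet-on ROR gamma CHO cells.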

Test [6] concerns the target Nuclear receptor ROR-gamma (Homo sapiens) (UniProt P51449). The experiment in a line: qHTS assay to identify small molecule antagonists of the retinoid-related orphan receptor gamma (ROR-gamma) signaling pathway (AID 1159521;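 further: CHO cells with doxycycline inducible ROR-gamma driving an RORE luciferase reporter; top concentration of the series differs between compounds; nearly all actives have a fitted effect of over 50% in size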). The method, boiled down:
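Tet-on RORγ CHO cells carrying a ROR response element–luciferase reporter were pretreated with compounds for 2 h, then induced with 1 uM (final) doxycycline hyclate for 16 h at 37 C. Antagonism was read as decreased ONE-Glo luminescence.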

Test [7] is described as follows: qHTS assay to identify small molecule agonists of the AP-1 signaling pathway - cell viability counter screen (AID 1159525; calls by dose curve; further: nearly all actives have a fitted effect of over 55% in size). The method, boiled down:
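Luminescent ATP readout (Cell Titer Glo, 30 min RT), normalised to DMSO and tetra n-octyl ammonium bromide controls. Cells were ME-180 AP-1-bla in 0.5% dialyzed FBS Opti-MEM, with a 5 h, 37 °C compound exposure.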

Test [8] in a line: qHTS assay to identify small molecule agonists of the AP-1 signaling pathway (AID 1159526; calls by dose curve).
For test [9], the target named is Retinoic acid receptor RXR-alpha (Homo sapiens) (UniProt P19793). Put plainly: qHTS assay to identify small molecule agonists of the RXR signaling pathway (AID 1159527; calls by dose curve; further: nearly all actives have a fitted effect of over 35% in size). The method, boiled down:
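GeneBLAzer RXR-alpha-UAS-bla HEK 293T cells in medium with 2% charcoal-stripped FBS, pre-incubated 5 hr at 37 C, then exposed to compounds 16 hr. Beta-lactamase reporter read by FRET substrate, 2 hr room temperature, 460/530 nm emission.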

The nature of test [10]: qHTS assay to identify small molecule agonists of the RXR signaling pathway - cell viability counter screen (AID 1159529). Further: series mostly up to about 77 µM; nearly all actives have a fitted effect of over 50% in size. The method, boiled down: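 RXR-alpha-UAS-bla HEK 293T cells in medium with 2% charcoal-stripped FBS were preincubated 5 hr, then exposed to compounds for 16 hr at 37 C. Viability was read as CellTiter-Glo luminescence after 30 min at room temperature.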

Test [11] in a line: qHTS assay to identify small molecule antagonists of the retinoid acid receptor (RAR) signaling pathway - cell viability counter screen (AID 1159551). Further: nearly all actives have a fitted effect of over 35% in size. The gist of the method:
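Following overnight attachment, C3RL4 reporter cells received DMSO-dissolved compounds and then retinol (1 uM final). Six hours later at 37 C, ATP content was measured by CellTiter-Glo luminescence.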

Test [12] in a line: qHTS assay to identify small molecule antagonists of the retinoic acid receptor (RAR) signaling pathway (AID 1159552; further: nearly all actives have a fitted effect of over 50% in size). The gist of the method: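 RARE-luc C3RL4 cells; cpds + 1 uM (final) retinol, 6 hr, 37 C/5% CO2; luciferase reagent, 30 min RT, luminescence readout. Inhibitors of retinol-driven signal scored.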
The nature of test [13]: qHTS assay to identify small molecule agonists of the retinoic acid receptor (RAR) signaling pathway (AID 1159553). Further: potency means the concentration at half of the fitted maximal effect. The method, boiled down:
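Cell line C3RL4, RARE luciferase reporter. Treatment: compounds in DMSO, 6 hr, 37 C, 5% CO2, after overnight plating. Detection: luminescence, 30 min RT after reagent.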

Test [14] in a line: qHTS assay to identify small molecule antagonists of the vitamin D receptor (VDR) signaling pathway - cell viability counter screen (AID 743225). Further: nearly all actives have a fitted effect of over 50% in size. The method, boiled down: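 VDR-bla HEK 293T cells, 4 h pre-incubation at 37C, then compound plus 1-alpha,25-dihydroxyvitamin D3 (3 nM final) for 16 h. After the beta-lactamase FRET read, CellTiter-Glo was added to the same wells; luminescence after 30 min at room temperature.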

Test [15] in a line: qHTS assay to identify small molecule agonists of the endoplasmic reticulum stress response signaling pathway - cell viability counter screen (AID 1159517; calls by dose curve). The method, boiled down: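 HeLa cells carrying an ESRE-driven beta-lactamase reporter receive compound for 5 hr at 37 C. Cell viability is then gauged with CellTiter-Glo by luminescence, 30 min at room temperature.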
Test [16] can be described thus: qHTS assay to identify small molecule antagonists of the estrogen related receptor (ERR) signaling pathway - cell viability counter screen (AID 1224818). Further: series mostly up to about 46 µM. The gist of the method:
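Here, ERR cells are plated at 2,000 cells per well, allowed 6 h to attach, and treated with compounds in DMSO for 17.5 h at 37 C. CellTiter-Fluor is then added and fluorescence read after 30 min.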

The nature of test [17]: qHTS assay to identify small molecule antagonists of the estrogen related receptor (ERR) signaling pathway (AID 1224819). The gist of the method:
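LOPAC library screened for antagonism as reduced One-Glo luminescence in ERR reporter cells (2,000/well). Compounds were added after 6 h pre-incubation and left 18 h at 37C; reading followed a 30 min room-temperature reagent step.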

A short description of test [18]: qHTS assay to identify small molecule agonists of the estrogen related receptor (ERR) signaling pathway (AID 1224820). The gist of the method:
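ERR reporter cell line (from NTP), 2,000 cells/well, incubated 6 h before compound addition, then 18 h at 37 C. Luminescence measured 30 min after One-Glo reagent at room temperature.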

The test system of test [19] is estrogen-related receptor alpha (ERRalpha) with PGC-1alpha coactivator, human. The experiment in a line: qHTS assay to identify small molecule antagonists of the estrogen related receptor signaling pathway with the pleiotropic PPARgamma coactivator (PGC) (AID 1224821; calls by dose curve). The gist of the method: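 PGC/ERR reporter cell line, plated 6 h before compound addition, then exposed 18 h at 37 °C. Luciferase activity read by luminescence 30 min after One-Glo addition; decrease indicates antagonism.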

Test [20] can be described thus: qHTS assay to identify small molecule antagonists of the estrogen related receptor signaling pathway with the pleiotropic PPARgamma coactivator (PGC) cell viability counter screen (AID 1224822; further: series mostly up to about 46 µM). The gist of the method: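 qHTS format, DMSO compound stocks pin-transferred onto PGC/ERR cells 6 h after plating; 17.5 h exposure at 37 C, then CellTiter-Fluor fluorescence.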

Chain of Retinoic acid receptor RXR-alpha (Homo sapiens) (P19793 whole entry, looked up): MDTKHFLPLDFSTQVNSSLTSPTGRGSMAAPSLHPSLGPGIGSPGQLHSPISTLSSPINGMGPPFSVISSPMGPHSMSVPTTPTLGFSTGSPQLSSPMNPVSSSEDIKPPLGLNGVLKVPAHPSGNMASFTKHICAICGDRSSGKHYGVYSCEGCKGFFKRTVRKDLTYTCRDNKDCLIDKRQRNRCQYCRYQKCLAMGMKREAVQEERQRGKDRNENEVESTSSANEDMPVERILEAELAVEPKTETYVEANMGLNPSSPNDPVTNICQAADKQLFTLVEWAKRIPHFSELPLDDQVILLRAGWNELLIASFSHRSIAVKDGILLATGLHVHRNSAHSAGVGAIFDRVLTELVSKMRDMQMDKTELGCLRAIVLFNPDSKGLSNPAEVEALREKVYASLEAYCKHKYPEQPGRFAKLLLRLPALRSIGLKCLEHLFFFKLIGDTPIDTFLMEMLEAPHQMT

`CN1CCN(c2cc3c(cc2F)c(=O)c(C(=O)O)cn3-c2ccc(F)cc2)CC1`: the Potency result in [1], in test [6], in test [7], in [9], in [10] and in [12] was “inactive” in each case. Moreover, the Potency result in test [13] is “inactive”. The compound was called inactive in test [2], in test [3], in [4], in test [5], in [8] and in [11].

Take `CC(C)CCCC(C)N` (centres undefined): the Potency entry in [14], in test [7], in test [9], in test [10], in test [12] and in test [13] was “inactive” each time. Besides, the compound was classed as inactive in test [2], in test [3], in [4], in test [15], in [5] and in [8]. In addition, the call in test [11] was inactive.

Regarding `COC(=O)[C@@H](N)Cc1ccc(O)c(O)c1`, the Potency result in test [1], in test [14], in test [6], in [7], in [9] and in [10] was “inactive” in each case. Further, the Potency result in test [12] and in test [13] was “inactive” throughout. Besides, the outcome in [2], in test [3], in test [4], in test [5], in [8] and in test [11] was inactive. Further, the outcome in [16], in test [17], in test [18], in [19] and in test [20] was inactive.

With `CCSC(=O)N(CC(C)C)CC(C)C`, the Potency entry in test [1], in test [7], in test [9], in test [10] and in test [12] was “inactive” throughout. Also, the compound was called inactive in test [2], in test [3], in test [4], in test [15], in test [5] and in test [8]. The compound was classed as inactive in test [11].

As for `O=c1cc(-c2ccccc2)oc2ccccc12`, the Potency result in test [1], in test [7], in test [10] and in [12] was “inactive” throughout. Moreover, the compound was called inactive in [2], in test [3], in test [4], in test [15], in test [5] and in [8]. Also, the result in test [11], in test [16] and in [20] was inactive. In addition, the Potency in test [13] is 3.44 µM (active) and 858 nM (active).

Regarding `C=C(C)CS(=O)(=O)O`, the Potency result in test [14], in [7], in [9], in test [12] and in test [13] was “inactive” in each case. Also, the compound was classed as inactive in test [2], in test [3], in test [4], in test [15], in test [5] and in test [8]. In test [11], the compound was classed as inactive.

For the compound `CC(C)(c1ccc(O)cc1)c1ccc(O)cc1`, the Potency entry in test [1], in test [14], in test [7], in test [10], in test [12] and in test [13] was “inactive” each time. In addition, the result in test [2], in test [3], in [4], in test [15], in test [5] and in test [8] was inactive. The compound was called inactive in test [11], in test [16], in test [17], in test [18], in test [19] and in test [20].

In the case of `CCCCCCCCS(=O)(=O)Cl`, the Potency entry in test [1], in test [7], in test [9] and in test [12] was “inactive” throughout. Further, the compound was classed as inactive in test [2], in [3], in [4], in test [15], in [5] and in test [8]. Moreover, in test [11], the compound was called inactive.

On to `O=C(O)CCCc1ccccc1`, for which the Potency result in test [1], in [14], in test [7], in test [9], in test [10] and in test [12] was “inactive” each time. The Potency result in test [13] was “inactive”. In addition, the compound was classed as inactive in [2], in [3], in test [4], in test [15], in test [5] and in test [8]. Further, in test [11], the compound was classed as inactive.

On to `CC(C)OC(=O)c1ccccc1`, for which the Potency result in test [1], in test [6], in test [7], in [9], in [10] and in [12] was “inactive” throughout. Also, the Potency entry in test [13] was “inactive”. Further, the compound was classed as inactive in test [2], in test [3], in [4], in test [5], in [8] and in [11].
